MsrA act = bovine methionine sulfoxide reductase A activation; purified bovine MsrA, absorbance read-out; activation, % at 10.6 µM; hit rate 0.3% among 360,000; in the data active = activation above about 7.5%;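 also: 0% = vehicle and 100% = reference activator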
PLCb3 inh = blocks human PLC-beta3 enzyme activity | Purified PLC-beta3, fluorogenic substrate, fluorescence | Q01970 | inhibition, % at 12.2 µM | hit rate 0.18% among 370,000; in the data active = inhibition above about 11%;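 also: 0% = median of compound wells on plate and 100% = full blocker control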
MsrA inh = bovine MsrA inhibition; inhibition, % at 15.5 µM; hit rate 0.75% among 360,000; AID 651718; purified bovine MsrA, absorbance read-out; in the data active = inhibition above about 4.5%;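 also: 0% = vehicle wells with enzyme and 100% = reference inhibitor wells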
PLCg1 inh = blocks human PLC-gamma1 enzyme activity; inhibition, % at 12.2 µM; P19174; purified PLC-gamma1, fluorogenic substrate, fluorescence; AID 720700; hit rate 0.84% among 370,000; in the data active = inhibition above about 9.5%
MsrA activ conf = confirmation of bovine methionine sulfoxide reductase A activators | shares compounds with MsrA act | purified bovine MsrA, absorbance read-out | activation, % at 10.6 µM | hit rate 12% among 1,000 | AID 602270; in the data active = activation above about 4%;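 also: enzyme coupled to thioredoxin and thioredoxin reductase with NADPH; 0% = vehicle wells and 100% = reference activator wells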
The depositor's hits bear a star; · = no result shown. Sampled rows, rich in hits. Any-hit rate of the full collection: about 1.9%.

SMILES | MsrA act | PLCb3 inh | MsrA inh | PLCg1 inh | MsrA activ conf
O=C(Nc1ccc2c(c1)OCCO2)C1c2ccccc2OCC(=O)N1CCc1c[nH]c2ccccc12 (stereo unspecified) | 8.0* | -3 | 0 | 0 | -2
Cc1cc[n+](-c2[nH]c(=O)sc2/C=N/N=C(\[O-])c2ccncc2)cc1C | -9 | -3 | 4 | 0 | ·
COc1ccc([N+](=O)[O-])cc1NS(=O)(=O)c1ccccc1 | 2 | 4 | 3 | 1 | ·
CCCCCCN1C=CC(=C/C=C(\C#N)C(=O)OCC)C=C1 | -3 | -23 | 0 | -22 | ·
CN(C(=O)CSc1ncnc2c(-c3cccs3)nsc12)C1CCCCC1 | · | -71 | -2 | -48 | ·
CC(COc1ccc(C#N)cc1F)CN1CCC(C(O)(c2ccccc2)c2ccccc2)CC1 (stereo unspecified) | · | 1 | · | 0 | ·
Oc1c(Cl)cc(Oc2cc(Cl)c(O)c(CN3CCOCC3)c2)cc1CN1CCOCC1 | 8.7* | 2 | 0 | 6 | -1
CC1CC(C(F)(F)F)n2ncnc2N1 (stereo unspecified) | 9.2* | 1 | 0 | 1 | 1
COc1cc(OC)c(C(=O)NC23CC4CC(CC(C4)C2)C3)cc1OC | 9.2* | -3 | 0 | 3 | -4
c1ccc(-c2nc3ccccc3c3nncn23)cc1 | -4 | -1 | 0 | 0 | ·
O=[N+]([O-])c1ccc(Sc2nc3ccccc3o2)c([N+](=O)[O-])c1 | 7.7* | 5 | 2 | 3 | 2
CCc1nc2c(OCc3ccccc3C)cccn2c1N(C)C(=O)c1ccc(C)cc1 | 1 | -5 | 1 | 0 | ·
CCCCn1c(C(C)NC(=O)CCC)nc2ccccc21 (stereo unspecified) | -2 | 7 | 0 | 0 | ·
COc1ccc(C(=O)C(=O)N2CCN(S(=O)(=O)c3cccc4c(N(C)C)cccc34)CC2)cc1OC | · | -492 | 2 | -353 | ·
O=C(Nc1ccc(Nc2cccnc2)cc1)c1c[nH]c2ccccc12 | · | -158 | 1 | -125 | ·
OC(c1ccccc1)(c1ccccc1)C1CCN(CCCOc2ccccn2)CC1 | · | 1 | 0 | 0 | ·
Cc1cc(C(=O)NC(=S)Nc2cccc(NC(=O)C(C)C)c2)ccc1[N+](=O)[O-] | -6 | -1 | 1 | 3 | ·
CCOc1cccc(C(c2c(C)n(C)n(-c3ccccc3)c2=O)c2c(C)n(C)n(-c3ccccc3)c2=O)c1OC | 13* | -2 | 0 | 3 | -1
COc1cc(NC(=O)c2cc(OC)c(OC)c(OC)c2)c(OC)cc1NC(=O)CN1CCCCC1 | 8.4* | -12 | 1 | -10 | 0
C=CCC(CC)C(=O)NC(=O)N1CCCc2ccccc21 (stereo unspecified) | 12* | -2 | 0 | 4 | -1
O=C(NCCCN1CCOCC1)C1CC(=O)N(c2ccccc2)C1 (stereo unspecified) | -1 | -3 | 1 | 1 | ·
NC1=C(Cl)C(=O)c2ccccc2C1=O | 18* | 8 | -1 | 5 | 12*
O=C(NCc1ccccc1F)C1CC(=O)N(c2ccc3c(c2)OCCO3)C1 (stereo unspecified) | 9.5* | -2 | 0 | -4 | -2
Cc1ccc(N=Nc2cc(C)ccc2O)c(C)c1 | 10* | -4 | -1 | 0 | 0
Cc1cccc(NC(=O)C2C3C=CC(C4CC34)C2C(=O)O)c1 (stereo unspecified) | -6 | 6 | 0 | 7 | ·
SMILES | MsrA act | PLCb3 inh | MsrA inh | PLCg1 inh | MsrA activ conf
COc1ccc(NC(=O)CSCC(=O)Nc2ccc(S(=O)(=O)N3CCCCC3)cc2)cc1 | -6 | -4 | 0 | 3 | ·
O=C(N/N=C/c1ccncc1)c1cccc([N+](=O)[O-])c1 | · | 5 | 0 | 8 | ·
CCc1ccc(CN(C)Cc2nc(COc3ccccc3)no2)nc1 | 7.9* | -5 | 1 | -3 | -1
CC(C)C[C@H]1CNC(=O)C(=O)N1C[C@@H]1CCCN1C[C@H](Cc1ccccc1)N1C[C@H](Cc2ccccc2)N(CC2CCCCC2)C(=O)C1=O | 7.9* | 5 | -1 | 2 | 0
O=C1c2ccsc2SCCN1Cc1cccc(Cl)c1 | -1 | 0 | 0 | 2 | ·
Cc1nc2ccc(S(=O)(=O)N(C)CC(=O)NCc3ccc4c(c3)OCO4)cc2s1 | -5 | 0 | 0 | 0 | ·
Fc1ccc(-c2nnc(SCc3ncc(-c4ccccc4)o3)n2CC2CCCO2)cc1 (stereo unspecified) | 11* | 1 | 0 | 2 | 2
CC(=O)Nc1ccc(S(=O)(=O)N2c3ccccc3NC(=O)CC2C)c(Cl)c1 (stereo unspecified) | 12* | -1 | 0 | 2 | 1
CCOc1ccc2oc(C(=O)OCC(=O)N3C(C)CCCC3C)c(C)c2c1 (stereo unspecified) | 8.7* | -137 | 1 | -103 | -1
CN1CCCCC(NC(=O)c2ccc(Cl)cc2Cl)C1=O (stereo unspecified) | · | 7 | 1 | 1 | ·
C[C@@H]1NS(=O)(=O)c2c(F)cccc2O[C@@H]1c1ccccc1 | · | 3 | 0 | 1 | ·
Cc1cccc(NC(=O)NC(=O)c2ccccc2)n1 | 8.1* | 0 | 0 | 0 | 1
CC[n+]1ccc(/C=C2\Sc3ccccc3N2CCCS(=O)(=O)[O-])c2ccccc21 | -2 | 0 | 0 | 1 | ·
O=C(COC(=O)C1(c2ccc(Cl)cc2)CCCC1)Nc1ncc(C(F)(F)F)cc1Cl | 8.8* | 0 | 0 | -4 | 3
C=CCNC(=O)c1ccccc1NC(=O)c1ccccc1C | 8.6* | 1 | -1 | 0 | -1
Cc1cc(C)n(-c2ccc(-n3ccnc3)nn2)n1 | -1 | 3 | -1 | 0 | ·
CC(C)(O)CN(CCCNC(=S)Nc1ccccc1)C(=S)Nc1ccccc1 | 14* | 5 | 0 | 3 | 0
Nc1ccccc1SSc1ccccc1N | 11* | -3 | 0 | 2 | 4
O=c1c2ccccc2sn1-c1cccc(Cl)c1 | 12* | -75 | 1 | 2 | 5.8*
Cc1cccc(NNC(=S)Nc2ccccc2)c1 | -5 | -2 | 3 | 3 | ·
CCn1c(=O)cc(OCC(=O)NCc2ccc(C)o2)c2ccccc21 | -4 | -5 | 0 | -4 | ·
CCO[C@H]1OC(C(=O)NCc2ccccc2)=C[C@@H](c2ccc(C(F)(F)F)cc2)[C@@H]1CCCO | 2 | 2 | 0 | 2 | ·
Cc1cccc(C(O)c2cnc(C)n2Cc2ccccc2)c1 (stereo unspecified) | -3 | 2 | 2 | 2 | ·
COc1ccc(OC)c(C(O)c2ncc(-c3ccc(C(F)(F)F)cc3)[nH]2)c1 (stereo unspecified) | -3 | 1 | 0 | 0 | ·
CCc1nn(CC(=O)NCCCN(CC)Cc2ccccc2)c(=O)c2cc3sccc3n12 | -1 | 3 | 2 | 11* | ·
COC(=O)c1ccccc1S(=O)(=O)N1CCC(C(=O)NC2CCCCC2)CC1 | 11* | -3 | 0 | -1 | -2
CCC(=O)OC1(C)C(=O)C2=COC(c3ccc(OC)cc3)=CC2=C(Br)C1=O (stereo unspecified) | 10* | -127 | 1 | -92 | ·
CN1CCc2c(sc3nc(SCC(N)=O)n(-c4ccccc4)c(=O)c23)C1 | 0 | -58 | 2 | -45 | ·
